Assay results taken from PubChem BioAssay AID624417 (National Center for Advancing Translational Sciences (NCATS), 2012).
The campaign covered roughly 410,000 compounds. About 6,400 (1.6%) were called active. About 20% were inconclusive and are not listed. Calls come from the whole dose curve; as a rule, active = well fitted inhibition curve with a large enough effect; inconclusive = small, poorly fitted or top-dose-only effect; inactive = no such curve, though single readings can be large or run the other way. For the sample, actives were picked, then their nearest neighbours and some compounds at random.

Each molecule was assayed against Glucagon-like peptide 1 receptor (Homo sapiens) (UniProt P43220) (assay: qHTS of GLP-1 Receptor Inverse Agonists (Inhibition Mode)). Conditions: HEK293 GLP-1R CRE-luciferase, luminescence, 24 h, GLP-1R form is constitutively active; series mostly up to 38.3 µM.
Procedure, shortened: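 HEK293 cells stably co-expressing a cAMP-responsive luciferase reporter and constitutively active GLP-1R were seeded, incubated 12 h, then exposed to compounds for 24 h at 37 C. Luminescence was read 12 min after detection reagent; inverse agonists lower signal.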
Note: nearly all actives have a fitted effect of over 55% in size.
Potency is the fitted concentration of half-maximal effect.

Sequence of Glucagon-like peptide 1 receptor (Homo sapiens) (P43220 whole entry, looked up): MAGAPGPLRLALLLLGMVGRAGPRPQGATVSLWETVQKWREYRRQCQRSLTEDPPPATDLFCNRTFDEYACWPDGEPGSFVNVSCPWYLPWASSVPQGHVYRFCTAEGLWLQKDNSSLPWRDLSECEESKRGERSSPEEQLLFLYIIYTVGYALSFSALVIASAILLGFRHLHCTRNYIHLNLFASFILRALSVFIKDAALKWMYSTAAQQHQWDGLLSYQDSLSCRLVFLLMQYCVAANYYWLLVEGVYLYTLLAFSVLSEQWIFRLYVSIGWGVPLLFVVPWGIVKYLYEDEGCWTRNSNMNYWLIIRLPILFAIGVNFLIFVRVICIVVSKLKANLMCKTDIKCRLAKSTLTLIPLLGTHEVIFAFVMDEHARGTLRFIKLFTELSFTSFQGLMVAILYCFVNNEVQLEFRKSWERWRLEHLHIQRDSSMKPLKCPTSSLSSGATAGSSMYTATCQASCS

Potency, active:
CCn1ccnc1CN1CCCC(C(=O)c2ccc3c4c(cccc24)CC3)C1 (centres undefined) 11.2 µM
Cc1c(Br)cc(C(=O)N2CCCCCC2)c(C)c1C 10 µM
CSC(=S)N/N=C/c1c[nH]c2ccccc12 3.16 µM
COc1cccc2sc(N(CCCN(C)C)C(=O)C(c3ccccc3)c3ccccc3)nc12 5.62 µM
FC(F)Oc1ccccc1C1CC(c2ccc(Br)s2)Nc2ncnn21 (centres undefined) 7.94 µM
COC(=O)N/N=C/c1cn(CCCOc2ccc(C)cc2)c2ccccc12 8.91 µM
COc1ccc(Cl)cc1-n1c(C)cc(C(=O)OCC(=O)N2CC(=O)Nc3ccccc32)c1C 10 µM
CCCn1c(C)cc(C(=O)COC(=O)c2c(C)nn(-c3ccccc3)c2C)c1C 10 µM
C=CCOC(=O)N1CCC2CC1c1cc(-c3ccc(OC)cc3)ccc12 (centres undefined) 10 µM
Cc1cc2ncn(CCCCOc3ccccc3)c2cc1C 10 µM
Cn1cc(CCC(=O)N2CCCC(C(=O)c3ccc(C(C)(C)C)cc3)C2)cn1 (centres undefined) 10 µM
O=C1OC(Oc2ccc(Br)cc2)(c2ccccc2)c2ccccc21 (centres undefined) 10 µM
CCCNc1ncnc2c1c(-c1ccccc1)cn2-c1ccc(OCC)cc1 3.16 µM
N#C/C(=C(/O)COC(=O)COc1ccc(Cl)cc1)c1nc2ccccc2[nH]1 10 µM
CC(C)(C)OC(=O)N[C@H](C(=O)OC(C)(C)C)c1ccc(Br)cc1 10 µM
OC(CNCC1CCCO1)Cn1c2ccc(Br)cc2c2cc(Br)ccc21 (centres undefined) 5.62 µM
COc1cccc(NC(=O)[C@H](Cc2c[nH]c3ccccc23)NC(=O)[C@@H]2Cc3ccccc3CN2)c1 3.98 µM
COc1c(C)cc(C(O)c2ncc(-c3cccc(C(F)(F)F)c3)[nH]2)cc1C (centres undefined) 12.6 µM
COc1ccc(-c2nc3ccccc3n2CCC(C)C)cc1OC 8.91 µM
Cc1ccc2cccc(NC(=O)c3cccc4ccccc34)c2n1 11.2 µM

Potency, inactive:
O=C1NC(O)CCN1C1CC(O)C(CO)O1 (centres undefined)
O=C1NC[C@H](Cc2ccc(O)cc2)N(C[C@@H]2CCCN2C[C@H](Cc2ccccc2)N2C[C@H](Cc3ccccc3)N(CC3CCCCC3)C(=O)C2=O)C1=O
CC1(C(=O)NCc2ccccc2)CN(S(C)(=O)=O)CC(=O)N1CC(F)(F)F (centres undefined)
O=C(NCC(F)(F)F)c1ccc(S(=O)(=O)NCCc2ccc3c(c2)OCCO3)cc1
COc1ccc(NC(=O)CCCNC(=O)Cn2cnc3sc4c(c3c2=O)CCCC4)cc1OC
COC(=O)c1ccc2nc(-c3ccc(C)cc3)c(Cc3ccc(OC)cc3C)n2c1
O=C(c1cc(C2CCCCN2S(=O)(=O)c2ccccc2)on1)N1CCOCC1 (centres undefined)
CCN(CC)S(=O)(=O)c1ccc(Cl)c(C(=O)NCCN2CCOCC2)c1
COc1ccc(NS(=O)(=O)c2cc(NC(=O)/C=C/c3cc(OC)c(OC)c(OC)c3)ccc2N2CCCCC2)cc1
Oc1c(Br)cccc1/C=N/Nc1c(F)c(F)c(F)c(F)c1F
C[C@H](CO)N1C[C@H](C)[C@@H](CN(C)Cc2ccc3c(c2)OCO3)OCc2cnnn2CCCC1=O
CCc1nc2c(=O)[nH]cnc2o1
CC(=O)NC(c1ccccc1)c1nc(-c2ccccc2C)cs1 (centres undefined)
CC1(C(=O)Nc2ccccc2Br)CCN1C(=O)CC1CC1 (centres undefined)
CCc1ccccc1NC(=S)N(CCN1CCCCCC1)Cc1ccco1
CN1OC[C@@H]2CN(C(=O)C(C)(C)C)[C@H](c3ccc(-n4ccnc4)cc3)C[C@@H]21
O=S1(=O)CCN(C2CCCCCCCCCCC2)CC1
CC(C)c1c(C(=O)N/N=C/c2ccccc2C(=O)O)nnn1-c1nonc1N
O=C(c1cccs1)N1C[C@H](n2cc(C3CC3)nn2)[C@@H](O)C[C@@H]1c1ccccc1
COC(=O)[C@]12CCCCC=C1N(Cc1ccc3c(c1)OCO3)C(=O)[C@H](CC(=O)N1CCOCC1)C2
COc1ccc(N2CCN(C(=O)CCc3nc(-c4ccc(C)cc4)no3)CC2)cc1
c1ccc(-c2nnc(N3CCOCC3)c3ccccc23)cc1
CC1=NN(C(=O)c2ccccc2Br)C(O)(c2cccnc2)C1 (centres undefined)
COc1cccc(-c2cnc3c(NC(C)=O)cc(-c4cccc(NC(C)=O)c4)cn23)c1
Cc1nnsc1C(=O)NCc1c(F)cccc1Cl
CN(Cc1c(F)cccc1Cl)C(=O)COC(=O)Cn1cnc2ccccc2c1=O
CN1CCN(CCCNC(=O)c2cc3c(=O)oc4ccccc4c3s2)CC1
CCc1ccccc1NC(=O)NCCN1CCCCC1
CC(=O)Nc1cc(-c2ccc(N3CCN(C)CC3)cc2)cn2c(-c3cccc(C(=O)N(C)C)c3)cnc12
CCOC(=O)C1(CCOc2ccccc2)CCN(C(=O)c2cncs2)CC1
CC(=O)Nc1ccc(NC(=O)CSCc2cnn(-c3ccccc3)c2-n2cccc2)cc1
Cc1c(C(=O)Nc2ccccn2)oc2ccc(Br)cc12
COc1cccc(Nc2nc3ccccc3c3nncn23)c1
CN(Cc1ccccc1)C(=O)CCC1CCN(C(=O)c2ccco2)CC1
CCc1nc2ccc(C(=O)N(C)Cc3ccco3)cn2c1N(C)C(=O)Cc1ccccc1
Cc1ccccc1NC(=S)N(CCCN1CCOCC1)Cc1cccs1
COc1cccc(-c2nc3nc(C)cc(C)n3c2NC2CCCCC2)c1
COc1ccc(Sc2ccc(NC(=O)c3cccc(Cl)c3)cc2C#N)cc1
COc1cccc(NC(=O)N2CCCC2C(=O)NC2CCCCC2)c1 (centres undefined)
COc1ccc(NC(=O)C2=NNC(=O)CC2)cc1S(=O)(=O)N1CCCCC1
CCOc1ccccc1NC(=O)CCS(=O)(=O)c1cccc2nsnc12
O=C(O)c1ccccc1C(=O)Nc1nc(-c2ccccc2)cs1
COc1ccc(C2CC(=O)NC(=O)C2)cc1
c1ccc(-c2csc(N3CCc4ccccc4C3)n2)cc1
O=C(NCc1ccccn1)[C@@H]1CCCN1C(=O)[C@@H]1CCCN1C(=O)c1ccccc1
O=C(Nc1cccc2cccnc12)c1cccc2c(Br)cccc12
Cc1ccc(NC(=O)CN2C(=O)C(c3ccc(F)cc3)=NC23CCCCCC3)c(C)c1
OCCN1CCN(c2nnc(-c3ccccc3)c3ccccc23)CC1
Cc1ccc(-c2c(N)nc3ncccn23)cc1
CN1CCN(CCNC(=O)Nc2ccc([N+](=O)[O-])cc2)CC1
O=C(Nc1cccc(C(=O)O)c1)/C(=C\c1ccccc1)NC(=O)c1ccc(Br)o1
O=C(O)C(=Cc1ccc([N+](=O)[O-])cc1)CCc1ccccc1
O=C1NC(Cc2ccccc2)c2nc3ccc(Br)cc3c(=O)n2-c2cc3ccccc3cc21 (centres undefined)
O=C1C(Sc2cccc(F)c2)=C[C@@]2(O)CC[C@@H](O)[C@]1(Sc1cccc(F)c1)[C@H]2O
CS(=O)(=O)N1CCCCC1c1cc(C(=O)NCc2ccccc2)no1 (centres undefined)
COCC(=O)N1CCCC(C(=O)c2ccc(C(F)(F)F)cc2)C1 (centres undefined)
O=C(Nc1ccccc1-c1nc2ccccc2[nH]c1=O)c1cccs1
CC1=C(C)CC(C(=O)NNC(=O)c2ccccc2O)C(C(=O)O)C1 (centres undefined)
Cc1csc(NC(=O)c2ccc(C)s2)n1
CC1CCc2sc(C(=O)N/N=C/C3CCCCC3)cc2C1 (centres undefined)
OC[C@@H]1CN(C2CCCC2)C[C@H](n2cnc3c(NC4CCC4)ncnc32)O1
CCCN(CC(=O)Nc1ccccc1C)C(=O)c1ccc(OCC(=O)N2CCOCC2)c(OCC)c1
CC(C)CCNC(=O)c1[nH]c(C(F)(F)F)nc1-c1ccccc1
CC(=O)Nc1cccc(-c2csc(Nc3cccc(C)n3)n2)c1
CCOC(=O)C1CCCN(C(=O)c2ccc(N(C)C)cc2)CC1 (centres undefined)
OC(COc1ccc(Br)cc1)CN1CCCC1 (centres undefined)
COc1ccccc1NC(=O)c1cc(C2CC2)nc2c1c(C)nn2-c1ccc(C)cc1
Cc1ccc(C)c(NC(=O)CN(C)C(=O)COc2ccc3ccccc3c2)c1
CCOC(=O)C1(C)CCCN(C(=O)c2ccc(N(C)C)cc2)C1 (centres undefined)
Cc1cccc(C)c1-n1nnnc1C(CCc1ccccc1)N1CCN(C/C=C/c2ccccc2)CC1 (centres undefined)
C[C@H](NC(=O)CC[C@H]1O[C@@H](n2ccc(=O)[nH]c2=O)[C@H](O)[C@@H]1O)c1cccc2ccccc12
Nc1[nH]c(C(=O)c2ccccc2)c(-c2ccncc2)c1C(=O)NCc1cccc2ccccc12
CCCCNC(=O)OC1CC2CC1[C@H]1CCCCN1C2=O (some centres undefined)
O=C(NNC(=O)C1CCC1)c1ccccc1
Cc1cccc(-c2noc(-c3ccc(F)cc3)n2)c1
Cc1ccc(S(=O)(=O)N(C)C)cc1NC(=O)COC(=O)c1c(C)noc1C
O=C(NCc1ccccc1Cl)c1csc([C@@H]2O[C@H](CO)[C@@H](O)[C@H]2O)n1
COC(=O)c1ccc2nc(-c3ccc(F)cc3)c(Cc3ccc(C)cc3)n2c1
Cc1noc(C)c1S(=O)(=O)N(C)C[C@H]1OCCCC[C@@H](C)Oc2ccc(NC(=O)CCCN(C)C)cc2C(=O)N([C@H](C)CO)C[C@@H]1C
